# Test results published in PubChem BioAssay AID722 (NMMLSC, 2007).
# Hit rate of the full screen: of about 1,300 compounds, about 40 (3%) were called active. The list comes from a sample in which actives are over-represented; it also holds similar structures and randomly drawn compounds. A number with no mark means an inactive call. No stated cut-off is given here; in the data, active means inhibition above about 30%; inactive means the rest.
# Target: fMet-Leu-Phe receptor (Homo sapiens) (UniProt P21462)
# Sequence (P21462 whole entry, looked up): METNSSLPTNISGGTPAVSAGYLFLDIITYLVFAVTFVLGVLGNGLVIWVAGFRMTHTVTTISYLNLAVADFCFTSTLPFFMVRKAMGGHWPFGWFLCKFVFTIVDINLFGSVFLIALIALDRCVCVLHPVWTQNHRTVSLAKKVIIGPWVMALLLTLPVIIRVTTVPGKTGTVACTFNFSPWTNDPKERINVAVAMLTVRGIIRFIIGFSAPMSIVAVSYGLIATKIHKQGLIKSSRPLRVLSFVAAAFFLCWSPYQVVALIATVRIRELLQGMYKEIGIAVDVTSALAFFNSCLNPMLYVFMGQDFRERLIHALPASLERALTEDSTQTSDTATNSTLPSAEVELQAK
# Assay: human FPR1 ligand displacement screen – cell-based, flow cytometry, SAR analysis, primary screen (AID 722)
# Conditions: FPR-expressing cells, fluorescent ligand binding inhibition, active compounds read high, concentration not given here
row,SMILES,inhibition
1,CCC(C)(C(=O)NC1CCCCC1)N(C)C(=O)Cc1cccs1 (configuration not stated),-25.1%
2,COc1cccc(C2C(C(C)=O)=C(O)C(=O)N2c2ccc(C)c(Br)c2)c1 (configuration not stated),-9%
3,COc1ccc2c(=O)c(-c3ccccc3)c(C(F)(F)F)oc2c1C,-2.4%
4,COc1ccccc1C1/C(=C(\O)c2ccc(C)cc2)C(=O)C(=O)N1Cc1cccnc1 (configuration not stated),-4.4%
5,CN1C(=O)C(=O)/C(=C(\O)c2ccc(Cl)cc2)C1c1ccc(Cl)cc1 (configuration not stated),-3.2%
6,O=C1CC(c2cccc(Cl)c2Cl)C2=C(CC(c3cccs3)CC2=O)N1 (configuration not stated),-15.7%
7,CCOC(=O)c1c(NC(=O)C2CCCC2)sc2c1CCC(CC)C2 (configuration not stated),-13.3%
8,O=C(Oc1ccc2c(=O)c(Oc3ccccc3Br)c(C(F)(F)F)oc2c1)c1cccs1,37.2% (active)
9,CCc1c(C)nc2c(-c3ccccc3OC)c(C)[nH]n2c1=O,5.5%
10,COC(=O)c1c[nH]n2c(=O)cc(C3CCNCC3)nc12,-1.9%
11,O=C1C(=O)N(CCO)C(c2cccc(F)c2)/C1=C(/O)c1ccccc1 (configuration not stated),-7.5%
12,COc1ccc(C2C(C(=O)c3cccs3)=C(O)C(=O)N2CCCn2ccnc2)c(OC)c1 (configuration not stated),1.7%
13,Cn1c(NCCO)nc2c1c(=O)n(Cc1ccc(F)cc1)c(=O)n2C,-9.2%
14,CC(C)(C)c1ccc(C2/C(=C(\O)c3ccc(F)cc3)C(=O)C(=O)N2Cc2cccnc2)cc1 (configuration not stated),-1.6%
15,COc1cc(C2C(C(=O)c3cc4ccccc4o3)=C(O)C(=O)N2c2nnc(C)s2)ccc1O (configuration not stated),-5.6%
16,CCc1cc2c(=O)c(-c3nc4ccccc4s3)c(C)oc2cc1OC(C)=O,4%
17,COc1ccc(OC)c(C2C(C(=O)/C=C/c3ccccc3)=C(O)C(=O)N2CCCCCC(=O)O)c1 (configuration not stated),-3.9%
18,CCOc1ccc(C2/C(=C(/O)c3ccc(Cl)cc3)C(=O)C(=O)N2c2ccc(C)c(Br)c2)cc1 (configuration not stated),-0.6%
19,O=C(C1=C(O)C(=O)N(CCc2ccccc2)C1c1ccc([N+](=O)[O-])cc1)c1cccs1 (configuration not stated),-7.4%

row,SMILES,inhibition
1,COc1ccc(Oc2c(C(F)(F)F)oc3cc(OC(=O)c4c(OC)cccc4OC)ccc3c2=O)cc1,2.9%
2,CCc1c(C)sc(NC(=O)c2cccc(F)c2)c1C(=O)OC,-9.8%
3,O=C(C1=C(O)C(=O)N(CCc2ccccc2)C1c1ccc(Cl)cc1)c1cccs1 (configuration not stated),77.6% (active)
4,COC(=O)c1ccccc1NC(=O)NC1CCCCC1,-4.1%
5,CCCC(=O)N1CCc2cc(OC)c(OC)cc2C1COc1ccc(OC)cc1 (configuration not stated),-2.3%
6,COc1cc(C)c2c(=O)c(Oc3ccccc3)c(C(F)(F)F)oc2c1,4.2%
7,O=C1NC(c2ccccc2Cl)/C(=C(/O)c2ccc(Br)cc2)C1=O (configuration not stated),8.6%
8,Cc1cccc(N2C(=O)C(=O)/C(=C(/O)c3ccccc3)C2c2cccc(F)c2)c1 (configuration not stated),4.1%
9,O=C(C1=C(O)C(=O)N(CC2CCCO2)C1c1cccs1)c1ccco1 (configuration not stated),-9.5%
10,COc1ccccc1-c1c(C(F)(F)F)oc2cc(OC(=O)c3ccccc3C)ccc2c1=O,2.7%
11,COCCN1C(=O)C(=O)/C(=C(/O)c2ccccc2)C1c1cc(OC)ccc1OC (configuration not stated),69.8% (active)
12,Cn1c(OCc2cccnc2)nc2c1c(=O)n(Cc1ccc(F)cc1)c(=O)n2C,1%
13,O=C(C1=C(O)C(=O)N(CCCn2ccnc2)C1c1ccc(Cl)cc1)c1cccs1 (configuration not stated),19.5%
14,Cc1nc2c(C(=O)N3CCCCC3)c[nH]n2c(=O)c1Cc1ccccc1F,-4.3%
15,COc1ccc(/C(O)=C2/C(=O)C(=O)N(CCc3c[nH]c4ccccc34)C2c2ccc(C(C)C)cc2)cc1 (configuration not stated),43.8% (active)
16,Cc1cccc(C(=O)N(C(=O)c2cccc(C)c2)c2ncccn2)c1,-8.2%
17,O=C1CC(c2ccccc2C(F)(F)F)C2=C(CC(c3cccs3)CC2=O)N1 (configuration not stated),32.3% (active)
18,Cc1oc2cc(OCC(=O)O)ccc2c(=O)c1-c1ccc2c(c1)OCCO2,3.2%
19,N#Cc1c(N/C(=C\C(=O)c2ccccc2)C(=O)O)sc2c1CCC2,53% (active)

row,SMILES,inhibition
1,CCCN(C(=O)c1cccc(NC(=O)[C@H]2[C@@H]3C[C@@H]4[C@H]2C(=O)O[C@@H]4C3)c1)c1ccccc1F,-2.9%
2,O=C1NC(c2cccc(F)c2)/C(=C(/O)c2ccc(Br)cc2)C1=O (configuration not stated),17%
3,CCOC(=O)c1c(NC(=O)c2cccc(F)c2)sc2c1CCCC2,-4%
4,O=C1CC(c2ccccc2)C2=C(CC(c3cccs3)CC2=O)N1 (configuration not stated),-21.7%
5,CCc1ccc(CN(Cc2ccco2)C(=O)c2ccccc2)cc1,2.2%
6,O=C(C1=C(O)C(=O)N(CCCn2ccnc2)C1c1cccnc1)c1cc2ccccc2o1 (configuration not stated),40.4% (active)
7,O=C1C(=O)N(CCO)C(c2ccc([N+](=O)[O-])cc2)/C1=C(/O)c1ccc(Cl)cc1 (configuration not stated),-5.4%
8,O=C(NC(c1nnc(-c2ccccc2)o1)c1ccccc1F)c1ccc(F)cc1 (configuration not stated),-6%
9,CCOC(=O)c1c(NC(=O)c2cc3ccccc3o2)sc2c1CCC(C)C2 (configuration not stated),-1.7%
10,O=C1CSC(c2ccc(Br)cc2)N1c1cccc(Cl)c1 (configuration not stated),2.7%
11,O=C1C(=O)N(c2cccnc2)C(c2ccccc2[N+](=O)[O-])/C1=C(/O)c1ccccc1 (configuration not stated),-2.9%
12,COc1cccc(N(Cc2nnc3n2CCCCC3)C(=O)Nc2ccccc2)c1,-7.8%
13,COCCCN1C(=O)C(=O)/C(=C(/O)c2ccc(C)cc2)C1c1cc(OC)ccc1OC (configuration not stated),0.2%
14,COc1ccc(C2C(C(=O)c3ccco3)=C(O)C(=O)N2CCN2CCOCC2)cc1OC (configuration not stated),-43.5%
15,Cc1ccc(/C(O)=C2\C(=O)C(=O)N(Cc3cccnc3)C2c2ccc(Br)cc2)cc1 (configuration not stated),61.8% (active)
16,CCC(C)(C(=O)NC1CCCCC1)N(Cc1cccs1)C(C)=O (configuration not stated),57.2% (active)
17,Cc1cc(N2C(=O)CSC2c2ccccc2F)ccc1Br (configuration not stated),0.4%
18,O=C1CSC(c2ccc(F)cc2)N1c1ccccc1F (configuration not stated),-3%
19,CCOC(=O)c1sc(N2C(=O)C(=O)/C(=C(/O)c3ccccc3)C2c2ccc(C(C)C)cc2)nc1C (configuration not stated),7.9%
